Assay outcomes as filed in PubChem BioAssay.
Hits are enriched below; roughly 3.6% of the tested compounds scored in any of these assays.
PHOSPHO1 block = PubChem AID 1565. Phosphoethanolamine/phosphocholine phosphatase (Homo sapiens), Q8TCT1. recombinant PHOSPHO1, absorbance phosphatase assay. inhibition, % at 13.3 µM. 290,000 compounds, 1.1% hits; in the data active means inhibition above about 60%
A3G deaminase = APOBEC3G DNA deaminase inhibitors, primary screen, biochemical, fluorescence, single-stranded DNA substrate, uHTS; DNA dC->dU-editing enzyme APOBEC-3G (Homo sapiens), Q9HC16; 330,000 compounds, 0.28% hits; inhibition, % at 20 µM; recombinant A3G, ssDNA deamination FAM/TAMRA fluorescence;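 active means inhibition of at least 40% at 20 µM, with no more than 30% in the related APOBEC3A deaminase screen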;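 further: plate controls were DMSO wells with A3G for no effect and wells lacking A3G enzyme for full effect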
Target sequence (Q9HC16 whole entry, looked up): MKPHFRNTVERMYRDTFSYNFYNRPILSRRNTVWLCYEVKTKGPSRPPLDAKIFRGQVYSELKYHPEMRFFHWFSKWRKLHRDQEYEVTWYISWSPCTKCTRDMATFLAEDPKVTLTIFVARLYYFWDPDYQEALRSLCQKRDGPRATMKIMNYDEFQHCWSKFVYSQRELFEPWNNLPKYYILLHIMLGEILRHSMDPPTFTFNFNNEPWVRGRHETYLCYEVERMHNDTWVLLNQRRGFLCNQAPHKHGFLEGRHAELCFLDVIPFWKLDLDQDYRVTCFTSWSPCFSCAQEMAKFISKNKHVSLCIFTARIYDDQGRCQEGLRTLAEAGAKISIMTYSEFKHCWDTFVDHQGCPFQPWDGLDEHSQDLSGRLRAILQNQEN
Wnt bcat act = Wnt/beta-catenin pathway activators, primary screen, cell-based, plate reader, single point; Wnt/beta-catenin reporter cell assay, activator; activation, % at 9.35 µM; 300,000 compounds, 1.2% hits; AID 743398, 2014; in the data active means activation above about 30%, passing the limit was not always enough;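 further: 0% = neutral control wells and 100% = positive control wells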
APOBEC3A inh = APOBEC3A ssDNA deaminase inhibitors, primary screen, selectivity assay for APOBEC3G inhibitor project, biochemical, FAM/TAMRA oligo cleavage fluorescence; AID 493011, 2011; 330,000 compounds, 0.41% hits; DNA dC->dU-editing enzyme APOBEC-3A (Homo sapiens), P31941; recombinant A3A, FAM/TAMRA ssDNA deamination fluorescence; inhibition, % at 20 µM;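 active means at least 40% inhibition at 20 µM here, with at most 30% in a related deaminase screen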;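 further: plate controls were A3A with DMSO for no effect and wells lacking A3A enzyme for full effect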
esBAF inh = Bmi1 luciferase reporter increase in mESCs, primary screen, esBAF inhibitor project, mouse ES cells, Bmi1 luciferase knock-in, single point; 24 h; 100% = twice the neutral-well signal; reporter increase, % at 12.5 µM; 350,000 compounds, 2% hits; in the data active means activation above about 40%;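 further: 0% = median of the plate's neutral control wells and 100% = double that signal; a rise in the Bmi1 reporter signal indicates esBAF inhibition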
MITF TRPM1 HTS = activators of MITF-driven TRPM1 promoter reporter, primary screen, cell-based, SK-MEL-5, luciferase, single point; SK-MEL-5 TRPM1-promoter luciferase, 24 h; % of positive control, neutral wells = 0; 300,000 compounds, 0.75% hits; activation, % at 12.5 µM;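 active means mean activation of at least 80% with every replicate also reaching 80%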;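 further: 0% = neutral control wells and 100% = parthenolide positive control wells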
APOBEC3G confirm = APOBEC3G deaminase inhibitor retest, confirmation, biochemical, fluorescence, single-stranded DNA substrate, single concentration; shares compounds with A3G deaminase; recombinant A3G ssDNA deaminase, UDG/FAM-TAMRA fluorescence; inhibition, % at 20 µM; 890 compounds, 72% hits; AID 493152, 2011;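 active means inhibition reaching a set limit in any replicate at 20 µM, the limit being 80% of the first screen's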
UDG ctr A3G = E. coli UDG inhibitors, confirmation, counter-screen for APOBEC3G inhibitor project, biochemical, single concentration, fluorescence, FAM/TAMRA oligo; shares compounds with A3G deaminase; AID 504715, 2011; UDG counterscreen; 710 tested, under 10 active; inhibition, % at 20 µM;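 active means compounds giving 40% or more inhibition at 20 µM in any one of the three replicates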;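 further: plate controls were DMSO wells with UDG and oligo for no effect and DMSO wells lacking both for full effect; inhibitors lower the FAM signal released by uracil excision and alkaline cleavage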
Target sequence (P12295 whole entry, looked up): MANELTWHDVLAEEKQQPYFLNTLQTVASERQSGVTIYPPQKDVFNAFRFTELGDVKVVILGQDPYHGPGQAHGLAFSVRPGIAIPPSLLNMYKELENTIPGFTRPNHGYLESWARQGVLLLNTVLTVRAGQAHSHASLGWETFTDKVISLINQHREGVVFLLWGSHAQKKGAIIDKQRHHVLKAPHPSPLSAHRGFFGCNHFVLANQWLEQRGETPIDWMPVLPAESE
Starred values were filed as active, the others as inactive.

For CCCNC(=O)C[C@H]1CC[C@H]2[C@@H](COc3ccc(NC(=O)Cc4cccs4)cc3C(=O)N2C)O1 the results were esBAF inh -0.5.
`O=C1C(Cl)=C(NC(=O)c2ccccc2)C(=O)C(Cl)=C1NC(=O)c1ccccc1` gave PHOSPHO1 block 35.6, A3G deaminase 85.6*, Wnt bcat act -0.1, APOBEC3A inh 2.0, esBAF inh -31.7, MITF TRPM1 HTS -48.1 and APOBEC3G confirm 91.4*.
For COc1ccc(S(=O)(=O)N(C)C[C@H]2OCCCC[C@H](C)Oc3ccc(NC(=O)Nc4ccc5c(c4)OCO5)cc3C(=O)N([C@H](C)CO)C[C@@H]2C)cc1 the results were esBAF inh 3.6.
Screening COc1ccccc1C#Cc1cnc2c(c1)C(=O)N([C@H](C)CO)C[C@H](C)[C@@H](CN(C)C(=O)c1ccc3c(c1)OCO3)O2 returned esBAF inh -6.2.
`O=C(O)COc1ccccc1/C=N/NC(=O)Cc1csc(Nc2cccc(C(F)(F)F)c2)n1` gave PHOSPHO1 block 12.2, A3G deaminase 54.9*, Wnt bcat act -1.0, APOBEC3A inh -1.0, MITF TRPM1 HTS -4.5, APOBEC3G confirm 14.9 and UDG ctr A3G -4.0.
CCOC(=O)c1c(NC(=O)CSc2nnnn2-c2ccc(OC)cc2)sc(C)c1C was read as PHOSPHO1 block 87.4*, A3G deaminase 45.3*, APOBEC3A inh -0.9, esBAF inh -2.5, MITF TRPM1 HTS -7.7, APOBEC3G confirm 77.4* and UDG ctr A3G -3.2.
For CCN1CCN(c2ccc(S(=O)(=O)N3CCOCC3)cc2NC(=O)c2cccc([N+](=O)[O-])c2)CC1 the results were A3G deaminase 2.9, Wnt bcat act -0.8, APOBEC3A inh 1.3 and MITF TRPM1 HTS 0.4.
Screening C[C@H](CO)N1C[C@H](C)[C@@H](CN(C)C(=O)CN(C)C)Oc2cc(-c3ccncc3)ccc2S1(=O)=O returned esBAF inh -1.5.
For C[C@H](CO)N1C[C@H](C)[C@@H](CN(C)CC2CCOCC2)Oc2ncc(C#C[C@@H](C)O)cc2C1=O the results were esBAF inh 3.7.
For CCn1c(N)c(C(=O)NC)sc1=S the results were PHOSPHO1 block 55.8, A3G deaminase 59.3*, Wnt bcat act -5.9, APOBEC3A inh 2.3, esBAF inh -11.1, MITF TRPM1 HTS -7.0 and APOBEC3G confirm 24.4.
Screening Cc1cccc(C2c3[nH]c4ccccc4c3CCN2C(=O)c2ccc(=O)[nH]c2)n1 (stereo not drawn) returned PHOSPHO1 block 9.5, A3G deaminase -0.9, Wnt bcat act -0.9, APOBEC3A inh -0.1 and MITF TRPM1 HTS -14.5.
`CCOC(=O)c1c(NC(C)=O)sc2c1CCC(C=O)=C2Sc1ccccc1` gave PHOSPHO1 block 90.9*, A3G deaminase 41.3*, Wnt bcat act -11.4, APOBEC3A inh -3.9, esBAF inh 2.8, MITF TRPM1 HTS -10.0, APOBEC3G confirm 1.8 and UDG ctr A3G 3.0.
For S=C(Nc1ccc(Br)cc1Cl)NN1CCOCC1 the results were PHOSPHO1 block 42.8, A3G deaminase 60.5*, Wnt bcat act -0.5, APOBEC3A inh 0.5, esBAF inh 10.5, MITF TRPM1 HTS 6.9 and APOBEC3G confirm 2.5.
`Nc1ccccc1SC(CC(=O)c1ccccc1)c1ccccc1` (stereo not drawn) gave esBAF inh 34.9.
For Cc1cc(S(=O)(=O)N(Cc2ccccn2)Cc2ccco2)ccc1-n1cnnn1 the results were PHOSPHO1 block 8.6, A3G deaminase 50.3*, Wnt bcat act -0.8, APOBEC3A inh 1.6, esBAF inh -5.0, MITF TRPM1 HTS -9.7 and APOBEC3G confirm 0.7.
Screening Cc1ccc(C(=O)CSc2nnnn2C(C)C)c(C)c1 returned PHOSPHO1 block 35.2, A3G deaminase 54.2*, APOBEC3A inh -2.7, MITF TRPM1 HTS -2.0, APOBEC3G confirm 4.0 and UDG ctr A3G -1.8.
O=C(Nc1ccc(NC(=O)c2cc3ccccc3o2)cc1)c1ccco1 was read as PHOSPHO1 block 46.2, A3G deaminase -12.6, Wnt bcat act 0.2, APOBEC3A inh -4.6, esBAF inh 0.4 and MITF TRPM1 HTS 6.2.
For C[C@H](O)C#Cc1cnc2c(c1)C(=O)N([C@@H](C)CO)C[C@@H](C)[C@@H](CN(C)Cc1ccccn1)O2 the results were esBAF inh 0.4.
Screening O=C(CCN1CCCCC1)N[C@@H]1CC[C@@H](CCNS(=O)(=O)c2ccccc2)O[C@@H]1CO returned esBAF inh 0.3.
Screening CC=Cc1ccc2n(c1=O)C[C@H]1[C@H](CO)[C@@H](C(=O)NCC)N(C(=O)CC3CC3)[C@@H]21 (mixture of isomers) returned esBAF inh -1.0.
For CCc1ccc(-n2c(C)n[nH]c2=S)cc1 the results were PHOSPHO1 block 24.1, A3G deaminase 56.4*, Wnt bcat act -0.1, APOBEC3A inh -5.6, MITF TRPM1 HTS -1.6, APOBEC3G confirm 61.3* and UDG ctr A3G 2.1.
`CN1C(=O)c2cc(NC(=O)Nc3ccccc3F)ccc2OC[C@@H]2O[C@H](CC(=O)O)CC[C@@H]21` gave esBAF inh 0.6.
`COc1ccc(S(=O)(=O)Nc2nnc(C(C)(C)C)s2)cc1` gave PHOSPHO1 block 97.8*, A3G deaminase 49.8*, Wnt bcat act -0.5, APOBEC3A inh 5.5, esBAF inh -2.1, MITF TRPM1 HTS 4.1, APOBEC3G confirm 20.4* and UDG ctr A3G 1.7.
Screening Cc1ccccc1NC(=S)c1ccc2ccccc2n1 returned PHOSPHO1 block -36.3, A3G deaminase 42.0*, Wnt bcat act 25.5, APOBEC3A inh -3.0, esBAF inh 70.0*, MITF TRPM1 HTS 28.8, APOBEC3G confirm 39.9* and UDG ctr A3G 1.2.
